Compound activity deposited in PubChem by National Center for Advancing Translational Sciences (NCATS).
Pf Dd2 growth: Plasmodium falciparum Dd2 growth inhibition; 4.3% of 120,000 active; Potency, µM (titrated, usually from 28.9 µM), inactives show at the highest dose activity, negative = inhibition, usual class: inhibitors; P. falciparum Dd2 growth, SYBR Green, 72 h; AID 1347417; active means well fitted inhibition curve with a large enough effect;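 further: plate controls were DMSO vehicle for no effect and reference drug for full effect; nearly all actives have a fitted effect of over 65% in size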
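Readout: SYBR Green fluorescence, 485 nm excitation, 535 nm emission, after ~16 h lysis at 37C. Before that, Dd2-infected red cells (2.5% hematocrit) grew 72 h with compound, 29 uM top final concentration.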
Starred values were filed as active, the others as inactive; [ ] = remark or other dose. The entries come from a sample that favours hits as a whole. Potency means the concentration at half of the fitted maximal effect.

Screening COCc1noc([C@@H]2CN(C(=O)CCc3c[nH]c4ccccc34)C[C@H]2C(N)=O)n1 returned Pf Dd2 growth -6%.
O=C(Cn1ncc2c3ccccc3n(Cc3ccccc3F)c2c1=O)NCCc1ccc(Cl)cc1 was read as Pf Dd2 growth 23%.
For O=C(NCc1ccccc1)c1ccc2nc(CCc3ccccc3)oc2c1 the results were Pf Dd2 growth 3%.
`COc1ccc(N2CCN(C(=O)CSCc3ccc(C)cc3)CC2)cc1` gave Pf Dd2 growth -15%.
For CS(=O)(=O)c1ncc(N(Cc2ccccc2)Cc2ccco2)c(C(=O)Nc2cccc(C(F)(F)F)c2)n1 the results were Pf Dd2 growth 6.3µM*.
For COc1ccc(CC(=O)NC(C)C(=O)N2CCN(c3ccccn3)CC2)cc1 (stereo unspecified) the results were Pf Dd2 growth inactive.
CCOC(=O)CCNC(=O)N1CCCC(c2nc(-c3cnccn3)no2)CCNC(=O)CC1 (stereo unspecified) was read as Pf Dd2 growth -2%.
Screening COc1ccc(-c2cc(N3CCC(NC(=O)c4ccc(Cl)cc4)CC3)n[nH]2)cc1 returned Pf Dd2 growth inactive.
CC(C)N(C(=O)Cn1cc(S(=O)(=O)Cc2ccc(Cl)cc2)c2ccccc21)C(C)C was read as Pf Dd2 growth inactive[5.79 µM].
CC(C)CCN1CCC(N2CCN(S(=O)(=O)c3cc(F)cc(F)c3)CC2)C1=O (stereo unspecified) was read as Pf Dd2 growth -3%.
Screening COc1cc(NC(=O)C2CCN(S(=O)(=O)c3c(C)noc3/C=C/c3cccs3)CC2)cc(OC)c1 returned Pf Dd2 growth 11µM*.
Screening O=C(Nc1nccs1)C1CC(=O)N(c2n[nH]c3cc(Br)ccc23)C1 (stereo unspecified) returned Pf Dd2 growth -16%.
For Cc1noc(C)c1C1CCCN1C(=O)Cc1nc(-c2cccnc2)n[nH]1 (stereo unspecified) the results were Pf Dd2 growth -7%.
COC(=O)CC[C@H]1CNC(=O)[C@@H]2[C@@H](CCN2S(C)(=O)=O)N1C was read as Pf Dd2 growth -19%[44.1 µM].
Screening CCC(CC)C(=O)N1CC(C(=O)NCCc2ccncc2)C2(CCOCC2)C1 (stereo unspecified) returned Pf Dd2 growth 24%.
For CN(C)S(=O)(=O)c1ccc2c(c1)N(CC(=O)N1CCC(C(N)=O)CC1)CCS2 the results were Pf Dd2 growth 28%.
`CCNC(=O)Nc1ccc(OCC(=O)NC2CCCC2)nc1` gave Pf Dd2 growth 31%.
For O=C(NCCOc1ccccc1)C1CN(c2ccc(Cl)cc2)C(=O)N1 (stereo unspecified) the results were Pf Dd2 growth 3%.
Screening CN(C)CCNC(=O)c1nc2nc(-c3ccccc3)c(-c3ccccc3O)cc2n1C returned Pf Dd2 growth 5.6µM*.
COC(=O)[C@@H]1Cc2c([nH]c3ccccc23)[C@H]2C[C@@H](N3CCOCC3)C[C@@H](c3ccc(F)cc3)N21 was read as Pf Dd2 growth -14%.
`O=C(NCCc1ccccc1)c1ccc(CSc2nc3cccnc3n2Cc2ccc(F)cc2)cc1` gave Pf Dd2 growth 8.9µM*.
Screening CC(C)(C)NC(=O)N1CCC2(CC1)CC(Cc1nc(-c3cnccn3)no1)CCO2 (stereo unspecified) returned Pf Dd2 growth -24%.
`CN1CC(=O)N(C2CCCNC2)Cc2c(NCCCc3ccccc3)ncnc21` (stereo unspecified) gave Pf Dd2 growth -6%.
Cc1ccc(-n2c(SCC(=O)NCc3ccc(F)cc3)nc3c([nH]c4ccccc43)c2=O)cc1 was read as Pf Dd2 growth inactive.
For CCc1ccc(Cn2nnc(C(=O)Nc3ccc(C)cc3)c2N)cc1 the results were Pf Dd2 growth -23%.
CC(=O)Nc1ccccc1-c1nc2ccccc2n(C(C)C(=O)c2ccc(C)c(C)c2)c1=O (stereo unspecified) was read as Pf Dd2 growth -11%.
O=C(Cc1ccc(F)cc1)N1CCC2(CC1)CC(N(Cc1ccccc1)C1CC1)CCO2 (stereo unspecified) was read as Pf Dd2 growth 5.6µM*.
Screening COc1ccc(-n2nc(C)c([C@@H]3C=C[C@@H](NCc4ccc(N(C)C)cc4)C3)c2C)cc1 returned Pf Dd2 growth 1.6µM*.
For COc1cccc(-n2c(-c3ccccc3F)nc3c(cnn3-c3ccc(C)cc3)c2=O)c1 the results were Pf Dd2 growth 8.9µM*.
Screening Cc1c(-c2ccc(Cl)cc2)c(=O)oc2c(CN3CCOCC3)c(O)ccc12 returned Pf Dd2 growth 5.6µM*.
CCN(CC)c1cc(CCC(=O)NCc2ccc(Cl)cc2)ccn1 was read as Pf Dd2 growth 5µM*.
Screening CCCCc1cc(C[C@H]2CNCC[C@H]2CC(=O)N(C)Cc2ccccc2)no1 returned Pf Dd2 growth 6.3µM*.
For O=C(NCCC1CCN(C(=O)Nc2ccc(F)cc2F)CC1)c1cc(F)ccc1F the results were Pf Dd2 growth -24%.
Screening CC(C)Oc1ccc(CNC(=O)Cn2c(-c3cccs3)cc3ccccc32)cc1 returned Pf Dd2 growth -8%.
Screening Cc1ccc(-c2noc([C@@H]3Cc4nc[nH]c4CN3CC3CCCCC3)n2)cc1 returned Pf Dd2 growth -13%[44.1 µM].
Screening O=C(O)CCc1cc2n(n1)CCN(C(=O)c1ccccc1-n1cccc1)C2 returned Pf Dd2 growth -4%.
CCc1ccc2nc(N3CCC(C(=O)NCCC(C)C)CC3)sc2c1 was read as Pf Dd2 growth inactive.
Screening COc1ccc(Cl)cc1NC(=O)N1CCC(CN2CCCCCC2)CC1 returned Pf Dd2 growth -11%.
For Cc1ccc(-c2n[nH]c3c2C(c2cccc(O)c2)N(c2ccc(C(=O)O)cc2)C3=O)cc1 (stereo unspecified) the results were Pf Dd2 growth 21%.
Screening CCOc1ccccc1C(=O)N1CCC(n2cc(-c3nc(-c4ccccc4)no3)nn2)CC1 returned Pf Dd2 growth inactive.
`O=C(O)c1cc(Br)cc(S(=O)(=O)NCc2ccccn2)c1` gave Pf Dd2 growth -2%.
O=C1CCCCCN1C1CCN(Cc2ccsc2)CC1 was read as Pf Dd2 growth 7.1µM*.
`Fc1ccc(CN2CCC3(CC(c4cccc(C(F)(F)F)c4)=NO3)C2)cc1` (stereo unspecified) gave Pf Dd2 growth 10µM*.
`CS(=O)(=O)c1ccc(CN2CCOC[C@H]2c2ncc(-c3ccc(F)cc3F)[nH]2)cc1` gave Pf Dd2 growth -29%[44.1 µM].
Screening CCc1cccc(NC(=O)Cn2c(C)cc3nc4n(c(=O)c32)CCCCC4)c1 returned Pf Dd2 growth inactive.
For Cc1ccncc1C(=O)N1CC(N(C)Cc2cccnc2)C1 the results were Pf Dd2 growth -10%.
Screening COc1cccc(CN2CCCCCNC(=O)[C@@H]3CCC[C@@H]32)c1OC returned Pf Dd2 growth -32%.
COc1ccc(C(=O)N[C@@H]2CN(c3ncccn3)C[C@H]2CN(C)C)c(OC)n1 was read as Pf Dd2 growth -5%.
`Cc1ccc(C(=O)N2CCC3(CC2)NC(=O)N(c2ccc(F)cc2)N3)cc1` gave Pf Dd2 growth -5%.
For Cc1noc(C)c1-c1cc2c(cc(C)n2C)c(Nc2ccncn2)n1 the results were Pf Dd2 growth inactive.
For CC(C)NC(=O)c1ccc2c(c1)N(Cc1cccc(Cl)c1)C(=O)c1ccccc1S2=O (stereo unspecified) the results were Pf Dd2 growth 23%.
Screening CSCC(=O)N1CCCC(CCc2cccc(F)c2)C1 (stereo unspecified) returned Pf Dd2 growth -20%.
For COC1CCCN(C(=O)c2cc(-c3ccc(F)cc3)cc3ncn(C)c23)C1 (stereo unspecified) the results were Pf Dd2 growth inactive.
For Cc1cc(Oc2nc3ccccn3c(=O)c2/C=C(\C#N)c2nc3ccccc3s2)ccc1Cl the results were Pf Dd2 growth inactive.
